Read-out in assay [1]: Interleukin-1 alpha (IL1a), IL1A (gene 3552)
Put plainly: BSK_LPS_IL1a: BioMAP Diversity Plus: LPS Assay for Interleukin-1 alpha (IL1a) Biomarker Activity (AID 2283080). The settings on record: primary human HUVEC with PBMC; actives raise or lower the signal. The essentials:
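Measured: IL-1 alpha via ELISA at 24 h in LPS-activated human umbilical vein endothelium–PBMC co-culture. Baseline: DMSO, bidirectional fitting.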

Assay [2] is described as follows: BSK_LPS_PGE2: BioMAP Diversity Plus: LPS Assay for Prostaglandin E2 (PGE2) Biomarker Activity (AID 2283082).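 As to AC50: secreted prostaglandin E2 measured by ELISA in LPS-stimulated co-culture.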 The settings on record: primary human HUVEC with PBMC; actives raise or lower the signal. The essentials:
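Endpoint derived from bidirectional curve fitting versus DMSO of ELISA-measured PGE2 in LPS-stimulated human primary vascular co-culture (HUVEC with PBMC) harvested at 24 h.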

Read-out in assay [3]: Macrophage colony-stimulating factor (MCSF), CSF1 (gene 1435)
Put plainly: BSK_LPS_MCSF: BioMAP Diversity Plus: LPS Assay for Macrophage colony-stimulating factor (MCSF) Biomarker Activity (AID 2283083). The settings on record: primary human HUVEC with PBMC; actives raise or lower the signal. The essentials:
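Compound is added to a human vascular primary co-culture of umbilical vein endothelium and blood mononuclear cells. After 24 h, M-CSF is quantified by ELISA. Signal changes are fitted in both directions against DMSO.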

Read-out in assay [4]: Tissue Factor, F3 (gene 2152)
The experiment in a line: BSK_LPS_TissueFactor: BioMAP Diversity Plus: LPS Assay for Tissue Factor Biomarker Activity (AID 2283084). The settings on record: primary human HUVEC with PBMC; actives raise or lower the signal. The essentials: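 In this co-culture system of umbilical vein endothelium with PBMC, stimulated with LPS, cell-surface CD142 is detected by ELISA at 24 h. Endpoint values derive from bidirectional fitting, DMSO serving as baseline.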

Read-out in assay [5]: Tumor necrosis factor (Homo sapiens) (UniProt P01375)
Put plainly: BSK_LPS_TNFa: BioMAP Diversity Plus: LPS Assay for Tumour Necrosis Factor alpha (TNFa) Biomarker Activity (AID 2283085). The settings on record: primary human HUVEC with PBMC; actives raise or lower the signal. The essentials:
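Primary human vascular co-culture of HUVEC and PBMC; TNFa ELISA 24 h after treatment, analysed as increase or decrease relative to DMSO control.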

Read-out in assay [6]: Vascular cell adhesion molecule 1 (VCAM1), VCAM1 (gene 7412)
The experiment in a line: BSK_LPS_VCAM1: BioMAP Diversity Plus: LPS Assay for Vascular cell adhesion molecule 1 (VCAM1) Biomarker Activity (AID 2283086). As to conditions: primary human HUVEC with PBMC; actives raise or lower the signal. The essentials: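 Primary human vascular co-culture (umbilical vein endothelium plus PBMC) stimulated with LPS received chemical; 24 h later VCAM-1 was read by ELISA. Overt cytotoxicity was assessed by sulforhodamine B staining of parallel cultures at the same time point.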

Read-out in a further assay: CD38, CD38 (gene 952)
The experiment in a line: BSK_SAg_CD38: BioMAP Diversity Plus: SAg Assay for CD38 Biomarker Activity (AID 2283087). The settings on record: primary human HUVEC with PBMC; actives raise or lower the signal. The essentials: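 Fluorescence ELISA of cell-surface CD38 served as the read-out, with either increase or decrease fitted against DMSO controls. Cells were a human umbilical vein endothelium plus PBMC co-culture under SEB/TSST-1 stimulation, measured 24 h after dosing.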

Read-out in the next assay: CD40, CD40 (gene 958)
The experiment in a line: BSK_SAg_CD40: BioMAP Diversity Plus: SAg Assay for CD40 Biomarker Activity (AID 2283088). The settings on record: primary human HUVEC with PBMC; actives raise or lower the signal. The essentials:
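Fluorescence ELISA read-out of CD40 from umbilical vein endothelium plus peripheral blood mononuclear cells, sampled 24 h after dosing. Values come from bidirectional curve fitting with DMSO as baseline.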

Read-out in another assay: CD69, CD69 (gene 969)
The experiment in a line: BSK_SAg_CD69: BioMAP Diversity Plus: SAg Assay for CD69 Biomarker Activity (AID 2283089).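 As to AC50: cell surface CD69 protein quantified by ELISA with fluorescence detection.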 As to conditions: primary human HUVEC with PBMC; actives raise or lower the signal. The essentials:
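HUVEC co-cultured with PBMC were dosed with chemical, and CD69 was measured by ELISA with fluorescence read-out 24 h later. Bidirectional curve fitting used DMSO as negative control and activity baseline.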

Read-out in assay [7]: Monocyte Chemoattractant Protein-1 (MCP1), CCL2 (gene 6347)
Put plainly: BSK_SAg_MCP1: BioMAP Diversity Plus: SAg Assay for Monocyte Chemoattractant Protein-1 (MCP1) Biomarker Activity (AID 2283090). The settings on record: primary human HUVEC with PBMC; actives raise or lower the signal. The essentials:
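MCP-1 levels in the endothelial–PBMC SAg co-culture were quantified by ELISA at 24 h post-dosing; both increases and decreases versus DMSO scored. Cytotoxicity monitored by SRB total protein in parallel cultures.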

Read-out in assay [8]: E-selectin (Homo sapiens) (UniProt P16581)
Put plainly: BSK_SAg_Eselectin: BioMAP Diversity Plus: SAg Assay for Eselectin Biomarker Activity (AID 2283091). The settings on record: primary human HUVEC with PBMC; actives raise or lower the signal. The essentials:
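Primary human endothelial cells and peripheral blood mononuclear cells were co-cultured and exposed to chemical for 24 hours. E-selectin levels were then quantified by ELISA, with bidirectional curve fitting normalised to DMSO controls.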

Read-out in assay [9]: Monokine induced gamma interferon (MIG), CXCL9 (gene 4283)
Put plainly: BSK_SAg_MIG: BioMAP Diversity Plus: SAg Assay for Monokine induced gamma interferon (MIG) Biomarker Activity (AID 2283092). The settings on record: primary human HUVEC with PBMC; actives raise or lower the signal. The essentials:
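HUVEC plus human PBMC co-culture, chemicals dosed and MIG (CXCL9) quantified by ELISA at 24 h. Bidirectional curve fitting against DMSO as negative control and baseline, so both gain and loss of signal count as activity.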

Assay [10] is described as follows: BSK_SAg_PBMCCytotoxicity: PBMC Cytotoxicity Assessment in the BioMAP Diversity Plus: SAg Assay (AID 2283093).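 Also: PBMC viability measured as Alamar Blue reduction fluorescence at 546/580 nm; fitted both ways against DMSO so a hit may be loss or gain of signal.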 As to conditions: primary human HUVEC with PBMC. The essentials:
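Compound added to 75,000 PBMC/well for 1 h; SEB and TSST-1 then added at 20 ng/mL final each; 90 h incubation; Alamar Blue 6 h; read 546/580 nm ex/em. Activity fitted bidirectionally relative to DMSO baseline.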

Read-out in assay [11]: Interleukin-8 (IL8), CXCL8 (gene 3576)
Put plainly: BSK_SAg_IL8: BioMAP Diversity Plus: SAg Assay for Interleukin-8 (IL8) Biomarker Activity (AID 2283094). As to conditions: primary human HUVEC with PBMC; actives raise or lower the signal. The essentials: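 In this co-culture of human umbilical vein endothelium with peripheral blood mononuclear cells, IL-8 is assayed by ELISA at 24 h. DMSO serves as baseline for bidirectional curve fitting.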

Assay [12] can be described thus: BSK_SAg_Proliferation: Cell Proliferation Assessment in the BioMAP Diversity Plus: SAg Assay (AID 2283095).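 Also: relative cell number as total protein by SRB absorbance in sub-confluent culture.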 As to conditions: primary human HUVEC with PBMC. The essentials:
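Readout is SRB-stained protein (560 nm) in a primary human HUVEC and PBMC co-culture; sub-confluent cultures are read at 96 h. Activity is fitted bidirectionally using DMSO as baseline.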

Assay [13] can be described thus: BSK_SAg_SRB: Viability Assessment in the BioMAP Diversity Plus: SAg Assay (AID 2283096).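 Also: cells read one day after compound addition; hits may be either gain or loss of signal compared with DMSO.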 As to conditions: primary human HUVEC with PBMC. The essentials: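 Total protein by sulforhodamine B staining, 24 h after dosing, in HUVEC–PBMC co-culture; DMSO-referenced bidirectional fitting.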
Assay [14] has as its target human CYP19A1, CYP19A1 (gene 1588) (UniProt P11511). The experiment in a line: NVS_ADME_hCYP19A1: NovaScreen (NVS) CYP450-related Enzyme Activity (ADME) Assay for human CYP19A1 (AID 2283098; active = hit-call score of the fitted dose curve at least 0.9, where 1 is the maximum;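 as to AC50: potency for inhibitors seen as loss of fluorescent enzyme signal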). The essentials:
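Biochem, cell-free; recombinant enzyme + specific substrate; fluorescence intensity at 0.5 h post-dose; 10 uM duplicate primary, conc. series for actives; acetonitrile = negative control/baseline; positive and negative controls on every plate.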

Assay [15] deals with human CYP1A1, CYP1A1 (gene 1543) (UniProt P04798). Put plainly: NVS_ADME_hCYP1A1: NovaScreen (NVS) CYP450-related Enzyme Activity (ADME) Assay for human CYP1A1 (AID 2283100; active = hit-call score of the fitted dose curve at least 0.9, where 1 is the maximum). The essentials: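 Compounds first went through duplicate single-concentration testing at 10 uM against purified CYP1A1. Those passing a threshold such as 30% inhibition entered singleton dose-response, highest concentration 20 uM. Signal was fluorescence measured after 1 hour.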
human CYP1A1, CYP1A1 (gene 1543), sequence (P04798 whole entry, looked up): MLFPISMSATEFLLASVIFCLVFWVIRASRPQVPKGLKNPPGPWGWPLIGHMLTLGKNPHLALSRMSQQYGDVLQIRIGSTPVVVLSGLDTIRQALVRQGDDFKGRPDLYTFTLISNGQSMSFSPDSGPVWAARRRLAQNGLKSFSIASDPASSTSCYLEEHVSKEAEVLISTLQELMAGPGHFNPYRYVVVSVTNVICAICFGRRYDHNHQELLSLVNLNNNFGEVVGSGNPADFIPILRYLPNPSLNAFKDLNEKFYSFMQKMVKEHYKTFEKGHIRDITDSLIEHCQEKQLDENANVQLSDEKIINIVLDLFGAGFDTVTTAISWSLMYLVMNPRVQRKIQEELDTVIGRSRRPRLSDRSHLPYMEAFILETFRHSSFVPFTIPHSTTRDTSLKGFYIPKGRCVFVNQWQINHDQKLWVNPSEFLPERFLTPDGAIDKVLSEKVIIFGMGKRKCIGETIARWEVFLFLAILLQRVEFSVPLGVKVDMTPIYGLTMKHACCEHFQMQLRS

Records with an inconclusive call do not appear. The source made the active and inactive calls. The calls were made as follows, unless noted: active = hit-call score of the fitted dose curve at least 0.9, where 1 is the maximum; inactive = score below 0.9.

Tumor necrosis factor (Homo sapiens), sequence (P01375 whole entry, looked up): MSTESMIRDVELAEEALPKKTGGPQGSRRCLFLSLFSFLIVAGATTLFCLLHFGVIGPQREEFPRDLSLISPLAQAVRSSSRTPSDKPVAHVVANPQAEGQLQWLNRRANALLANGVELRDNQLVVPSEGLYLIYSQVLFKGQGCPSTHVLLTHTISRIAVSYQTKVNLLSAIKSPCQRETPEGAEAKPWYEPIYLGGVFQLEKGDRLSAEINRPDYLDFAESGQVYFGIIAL
E-selectin (Homo sapiens), sequence (P16581 whole entry, looked up): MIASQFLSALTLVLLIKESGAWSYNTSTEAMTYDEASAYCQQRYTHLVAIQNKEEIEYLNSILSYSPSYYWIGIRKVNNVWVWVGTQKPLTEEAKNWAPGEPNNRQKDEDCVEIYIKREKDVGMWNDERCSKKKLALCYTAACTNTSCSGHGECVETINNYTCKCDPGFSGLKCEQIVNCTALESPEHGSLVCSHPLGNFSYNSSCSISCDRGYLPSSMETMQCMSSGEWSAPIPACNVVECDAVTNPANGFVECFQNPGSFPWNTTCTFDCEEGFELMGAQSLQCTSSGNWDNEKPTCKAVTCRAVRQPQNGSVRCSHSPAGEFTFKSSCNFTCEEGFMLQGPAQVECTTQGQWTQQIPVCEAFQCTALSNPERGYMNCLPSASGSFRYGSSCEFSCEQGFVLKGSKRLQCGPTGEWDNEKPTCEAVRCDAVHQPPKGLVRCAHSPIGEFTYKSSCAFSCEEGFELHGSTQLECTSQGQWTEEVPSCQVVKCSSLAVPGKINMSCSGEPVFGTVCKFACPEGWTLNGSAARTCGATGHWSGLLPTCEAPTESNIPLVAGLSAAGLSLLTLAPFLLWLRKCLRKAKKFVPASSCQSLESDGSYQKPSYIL
human CYP19A1, CYP19A1 (gene 1588), sequence (P11511 whole entry, looked up): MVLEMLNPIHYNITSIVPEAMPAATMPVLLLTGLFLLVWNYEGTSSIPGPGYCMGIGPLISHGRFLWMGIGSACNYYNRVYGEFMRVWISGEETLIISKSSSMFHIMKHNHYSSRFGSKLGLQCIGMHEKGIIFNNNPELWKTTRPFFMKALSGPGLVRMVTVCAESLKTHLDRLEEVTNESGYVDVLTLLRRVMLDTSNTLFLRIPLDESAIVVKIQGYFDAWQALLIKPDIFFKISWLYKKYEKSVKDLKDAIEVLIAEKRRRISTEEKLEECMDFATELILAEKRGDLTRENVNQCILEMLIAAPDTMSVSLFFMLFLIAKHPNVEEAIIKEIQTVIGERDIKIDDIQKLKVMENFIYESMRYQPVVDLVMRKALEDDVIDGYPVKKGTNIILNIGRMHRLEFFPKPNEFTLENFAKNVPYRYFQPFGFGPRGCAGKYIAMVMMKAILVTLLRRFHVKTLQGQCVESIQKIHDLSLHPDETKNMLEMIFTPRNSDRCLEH

With `Nc1c(Cl)c(Cl)nc(C(=O)O)c1Cl`, the result in assay [1], in [2], in assay [3], in [4], in assay [5] and in assay [6] was inactive. The outcome is “inactive” in the assay with CD38, CD38 (gene 952); “inactive” in the assay with CD40, CD40 (gene 958); “inactive” in the assay with CD69, CD69 (gene 969); “inactive” in assay [7]; “inactive” in [8]; “inactive” in assay [9]. In addition, the outcome in assay [10], in [11], in assay [12] and in [13] was inactive.

With `CCCCC(C#N)(Cn1cncn1)c1ccc(Cl)cc1` (centres undefined), the outcome in assay [1] was “inactive”; in assay [3], “inactive”; in assay [4], “inactive”; in [5] it was “inactive”; in assay [6], “inactive”; with CD38, CD38 (gene 952) it was “inactive”. Moreover, the outcome in the assay with CD40, CD40 (gene 958) is “inactive”; with CD69, CD69 (gene 969), “inactive”; in assay [7] it was “inactive”; in [8], “inactive”; in [9] it was “inactive”; in assay [10], “inactive”. Further, the result in assay [11], in assay [12] and in assay [13] was inactive. The results for the half-maximal activity concentration (AC50) in assay [2], in assay [14] and in assay [15] were 12 µM (active), 789 nM (active) and 10.4 µM (active), respectively.

`N#Cc1c[nH]cc1-c1cccc2c1OC(F)(F)O2`: the half-maximal activity concentration (AC50) in assay [1] was 14.8 µM (active); in assay [3] it was 26.3 µM (active); in assay [5], 29.8 µM (active); in assay [6], 20 µM (active); with CD38, CD38 (gene 952), 29.1 µM (active); with CD40, CD40 (gene 958) it was 20 µM (active). For the same compound, the AC50 with CD69, CD69 (gene 969) was 24.5 µM (active); in assay [7], 20.4 µM (active); in assay [11], 27.4 µM (active); in [12] it was 20 µM (active); in assay [13] it was 13.1 µM (active). In addition, the result in assay [2], in [4], in assay [8], in assay [9] and in assay [10] was inactive.

As for `CNC(=O)N(C)c1nnc(C(C)(C)C)s1`, the result in assay [1], in assay [2], in [3], in assay [4], in assay [5] and in assay [6] was inactive. The outcome with CD38, CD38 (gene 952) was “inactive”; with CD40, CD40 (gene 958) it was “inactive”; in the assay with CD69, CD69 (gene 969) it was “inactive”; in assay [7] it was “inactive”; in assay [8], “inactive”; in assay [9] it was “inactive”. Moreover, the outcome in [10], in assay [11], in assay [12] and in assay [13] was inactive.

Regarding `CS(=O)(=O)c1cc(C(F)(F)F)ccc1C(=O)c1cnoc1C1CC1`, the result in assay [1], in assay [2], in [3], in assay [4], in assay [5] and in assay [6] was inactive. In addition, the outcome in the assay with CD40, CD40 (gene 958) is “inactive”; in the assay with CD69, CD69 (gene 969) it was “inactive”; in [7] it was “inactive”; in [8], “inactive”; in assay [9], “inactive”; in assay [10], “inactive”. In addition, the result in [11], in [12] and in assay [13] was inactive. The AC50 in the assay with CD38, CD38 (gene 952) is 5.57 µM (active).

On to `CN=C=S`, for which the result in assay [1], in [2], in assay [3], in assay [4], in [5] and in assay [6] was inactive. Further, the outcome with CD69, CD69 (gene 969) is “inactive”; in [9], “inactive”; in assay [10], “inactive”; in assay [13], “inactive”; in [14] it was “inactive”. Further, the concentration at half-maximal activity (AC50) in the assay with CD38, CD38 (gene 952) was 10 µM (active); in the assay with CD40, CD40 (gene 958) it was 13.5 µM (active); in [7], 20 µM (active); in [8], 12 µM (active); in assay [11] it was 11.7 µM (active); in assay [12] it was 13.7 µM (active).

A word on the AC50: it is the concentration at which the activity in the assay is half-maximal.

(Values after PubChem BioAssay (EPA / NIEHS).)
